# Reference: PubChem BioAssay (NCATS)
# Records with an inconclusive call do not appear. Activity calls are given as the source filed them. Unless noted, the rule behind the calls is not given here.
# How the values were obtained:
# [1] = qHTS profiling for inhibitors of Plasmodium falciparum (HB3) proliferation (AID 743324; active = well fitted curve in the direction sought with a large enough effect; an effect the other way counts as inactive or inconclusive;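 note: 100% = DMSO vehicle wells and 0% = artemisinin-treated control wells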); details: Plasmodium falciparum HB3 blood-stage proliferation; at 28.7 µM (top of the series) unless noted
# In short: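 SYBR Green fluorescence (485 ex/535 em) of lysed cultures, incubated overnight at room temperature in the dark, quantifies parasite DNA. Infected erythrocytes at 0.3% parasitemia and 2.5% hematocrit were exposed 72 h; values normalized to DMSO and 0.29 uM artemisinin controls.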
# [2] = qHTS profiling of the MIPE4 collection as inhibitors of Plasmodium falciparum (3D7) proliferation (AID 743344);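 note: scaled between DMSO vehicle wells and 0.29 µM artemisinin as full inhibition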; details: P. falciparum 3D7 in erythrocytes, SYBR Green DNA fluorescence, 72 h
# In short: (§1)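 Parasite DNA was quantified by SYBR Green I fluorescence (ex 485, em 535 nm) after overnight lysis in saponin/Triton buffer at room temperature. Cultures at 0.3% parasitemia and 2.5% hematocrit were first exposed to compound for 72 h at 37 C; signals were normalised to artemisinin (0.29 uM) and vehicle wells.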
# [3] = qHTS profiling of the MIPE4 collection as inhibitors of Plasmodium falciparum (DD2) proliferation (AID 743345); details: P. falciparum Dd2 in erythrocytes, SYBR Green DNA, 72 h
# In short: as §1
# [4] = qHTS profiling of the MIPE4 collection as inhibitors of Plasmodium falciparum (HB3) proliferation (AID 743347);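 note: plate controls were DMSO vehicle wells for no effect and artemisinin wells for full effect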; details: P. falciparum HB3 in erythrocytes, SYBR Green DNA, 72 h
# In short: as §1
# [5] = High-throughput drug toxicity screening in the BPDCN cell line Gen2.2 (AID 1224824); details: Gen2.2 BPDCN cells; at 45.8 µM (top of the series) unless noted;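 note: cells exposed to compounds for 48 h before reading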
# In short: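 Seed 500 exponentially growing Gen2.2 cells/well; add compounds by pin tool; incubate 48 h, 37 °C, 5% CO2; add CellTiter-Glo, 15 min RT; read luminescence. % activity vs DMSO (100%) and bortezomib (0%).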
# [6] = High-throughput drug toxicity screening in the BPDCN cell line Cal-1 (AID 1224825); details: Cal-1 BPDCN cell viability, qHTS; at 45.8 µM (top of the series) unless noted
# In short: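 CellTiter-Glo luminescence after 48 h compound exposure; percent activity scaled with DMSO as 100% and bortezomib (9.2 uM final) as 0%. Cal-1 cells seeded at 500/well in RPMI, 10% FBS, no phenol red.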
# [7] = qHTS assay for measurement of the activity of small molecule inhibitors on Zika virus induced Caspase-3 activity in human iPSC derived neural progenitor cells (hNPCs) (AID 1224857; active = well fitted curve in the direction sought with a large enough effect; an effect the other way counts as inactive or inconclusive; note: % of control where 0% means no effect; nearly all actives have a fitted effect of over 65% in size)
# In short: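 Caspase-3/7 induction by a 6-hour ZIKV infection was quantified with a luminescent Caspase-Glo 3/7 reagent incubated 30 minutes at room temperature. Compounds were preincubated with hNPCs for 1 hour; inhibition was calculated against uninfected and infected control wells.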
# [8] = qHTS assay for measurement of the activity of small molecule inhibitors on Zika virus induced Caspase-3 activity in human astrocytoma cells (AID 1224859; active = well fitted curve in the direction sought with a large enough effect; an effect the other way counts as inactive or inconclusive;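 note: plate controls were ZIKV-infected untreated cells for no effect and uninfected cells for full effect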)
# In short: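 In SNB-19 cells plated at 250 cells/well and grown 16-20 h, compounds were applied 1 h before ZIKV (2 FFU/cell). Six hours later caspase-3/7 luminescence was recorded.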
# [9] = qHTS Screen of the MIPE 4.0 Collection Against Ewings Sarcoma (RDES) (AID 1259252; active = well fitted curve in the direction sought with a large enough effect; an effect the other way counts as inactive or inconclusive; note: nearly all actives have a fitted effect of over 35% in size; note: potency is the fitted concentration of half-maximal effect)
# In short: (§2)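 Dose series incubated 48 h with cells in RPMI plus 5% FBS, glutamine and penicillin/streptomycin; cell viability then quantified via CellTiter-Glo.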
# [10] = qHTS Screen of the MIPE 4.0 Collection Against Ewings Sarcoma (TC32) (AID 1259256; active = well fitted curve in the direction sought with a large enough effect; an effect the other way counts as inactive or inconclusive; note: nearly all actives have a fitted effect of over 45% in size; note: potency is the fitted concentration of half-maximal effect)
# In short: as §2
# [11] = qHTS assay to identify small molecule inhibitors of chordoma cells - UCH-2 (AID 1259356; active = well fitted curve in the direction sought with a large enough effect; an effect the other way counts as inactive or inconclusive; note: % is set by controls: 0 for no effect and ±100 for the full control effect)
# [12] = qHTS profiling of the MIPE4 collection as inhibitors of Plasmodium falciparum (DD2) proliferation (Rep 2) (AID 743346); details: P. falciparum Dd2 in erythrocytes, SYBR Green DNA, 72 h; at 28.5 µM (top of the series) unless noted
# In short: as §1
# [13] = qHTS Screen of the MIPE 4.0 Collection Against Ewings Sarcoma (EW8) (AID 1259255; active = well fitted curve in the direction sought with a large enough effect; an effect the other way counts as inactive or inconclusive; note: nearly all actives have a fitted effect of over 35% in size; note: potency is the fitted concentration of half-maximal effect;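 for viability: 100% = DMSO-treated cells and 0% = medium-only wells without cells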)
# In short: as §2
# [14] = P-glycoprotein substrates identified in KB-3-1 adenocarcinoma cell line, qHTS therapeutic library screen (AID 1346986; active = well fitted curve in the direction sought with a large enough effect; an effect the other way counts as inactive or inconclusive; note: nearly all actives have a fitted effect of over 60% in size)
# In short: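 Viability by CellTiter-Glo after 72 h compound exposure at 37 degree C, 5% CO2. Cytotoxic call: curve class -1.1 to -2.4, maximum response >50%, AC50 < 10 uM, compared across KB-3-1 and P-gp-overexpressing KB-8-5-11.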
# [15] = Identifying Small Molecule Inhibitors of Pancreatic Cancer Stem Cells (A2780, Spheroid) (AID 1259357; active = well fitted curve in the direction sought with a large enough effect; an effect the other way counts as inactive or inconclusive;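 note: spheroids pre-formed over 14 days in stem cell medium on hydrogel; compound exposure lasted 48 h before the ATP luminescence read; 100% = DMSO treated cells and 0% = wells without cells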); details: Potency: A2780 spheroid viability
# In short: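 Spheroids grown 14 days in stem cell media on hydrogel-coated nonadherent plates; 2D lines seeded directly. Compounds added after 4 h attachment, 48 h at 37C, 5% CO2; CellTiter-Glo luminescence normalized to DMSO (no inhibition) and no-cell wells (full inhibition).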
# [16] = Identifying Small Molecule Inhibitors of Pancreatic Cancer Stem Cells (SN12C, Adherent) (AID 1259358; active = well fitted curve in the direction sought with a large enough effect; an effect the other way counts as inactive or inconclusive;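 note: cell survival measured after 48 h of compound exposure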)
# In short: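 Endpoint: ATP-based luminescence, 48 h drug exposure. Bortezomib at 9.2 uM final as full-kill control; DMSO vehicle as negative control; activity normalized between vehicle and cell-free wells.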
# [17] = at 28.5 µM (top of the series) unless noted
compound,measurement,setting,value
Clc1ccc(COC(Cn2ccnc2)c2ccc(Cl)cc2Cl)c(Cl)c1 (stereo not given),"remaining proliferation (% of control), lower = more inhibition",[1],-0.548%
same,"parasite growth, % of DMSO control",[2]; at 9.64 µM (top of the series),4.92%
same,"parasite growth, % of DMSO control",[2]; at 28.5 µM (top of the series),5.47%
same,"parasite growth remaining, % of DMSO control (lower = more inhibition)",[3]; at 9.64 µM (top of the series),11.2%
same,"parasite growth remaining, % of DMSO control (lower = more inhibition)",[3]; at 28.5 µM (top of the series),6.56%
same,"growth, % of control",[4]; at 9.64 µM (top of the series),8.03%
same,"growth, % of control",[4]; at 28.5 µM (top of the series),5.5%
same,"cell viability, % of control (lower = more cytotoxic)",[5],90.5%
same,viability (% of control),[6],72.7%
same,Potency,[7],inactive
same,Potency,[8],inactive
same,Potency,[9],26.4 µM (active)
same,Potency,[10],18.7 µM (active)
same,outcome,[11],inactive
CCC[C@@H](NC(=O)[C@@H]1[C@H]2CCC[C@@H]2CN1C(=O)[C@@H](NC(=O)[C@@H](NC(=O)c1cnccn1)C1CCCCC1)C(C)(C)C)C(=O)C(=O)NC1CC1,"parasite growth, % of DMSO control",[2]; [17],9.1%
same,"parasite growth remaining, % of DMSO control (lower = more inhibition)",[3]; [17],61.2%
same,"parasite growth, % of control (lower = inhibition)",[12],19.9%
same,"growth, % of control",[4]; [17],10.3%
same,"cell viability, % of control (lower = more cytotoxic)",[5],48.1%
same,viability (% of control),[6],63.1%
same,Potency,[7],inactive
same,Potency,[8],inactive
same,Potency,[9],inactive
same,Potency,[13],16.6 µM (active)
same,Potency,[14],inactive
Nc1ncnc2c1c(-c1cccc(OCc3ccccc3)c1)cn2C1CC(CN2CCC2)C1 (stereo not given),"parasite growth, % of DMSO control",[2]; [17],31.5%
same,"parasite growth remaining, % of DMSO control (lower = more inhibition)",[3]; [17],30.5%
same,"parasite growth, % of control (lower = inhibition)",[12],21.6%
same,"growth, % of control",[4]; [17],12.8%
same,"cell viability, % of control (lower = more cytotoxic)",[5],26.4%
same,viability (% of control),[6],44.4%
same,Potency,[7],inactive
same,Potency,[8],inactive
same,Potency,[9],20.9 µM (active)
same,Potency,[10],4.69 µM (active)
Cc1cc(C(C)Nc2ccccc2)c2nc(N3CCOCC3)cc(=O)n2c1 (stereo not given),"parasite growth, % of DMSO control",[2]; [17],11.8%
same,"parasite growth remaining, % of DMSO control (lower = more inhibition)",[3]; [17],71.3%
same,"parasite growth, % of control (lower = inhibition)",[12],31.1%
same,"growth, % of control",[4]; [17],15.4%
same,"cell viability, % of control (lower = more cytotoxic)",[5],47.8%
same,viability (% of control),[6],62.3%
same,Potency,[7],inactive
same,Potency,[8],inactive
same,Potency,[9],23.5 µM (active)
same,Potency,[10],23.5 µM (active)
same,Potency,[14],inactive
Cc1c(C(=O)Nc2ccc(N3C[C@@H](C)O[C@@H](C)C3)nc2)cccc1-c1ccc(OC(F)(F)F)cc1,"remaining proliferation (% of control), lower = more inhibition",[1],55.5%
same,"parasite growth, % of DMSO control",[2]; [17],54.5%
same,"parasite growth remaining, % of DMSO control (lower = more inhibition)",[3]; [17],72.7%
same,"parasite growth, % of control (lower = inhibition)",[12],54.1%
same,"growth, % of control",[4]; [17],46.7%
same,"cell viability, % of control (lower = more cytotoxic)",[5],10.2%
same,viability (% of control),[6],53.5%
same,Potency,[7],inactive
same,Potency,[8],inactive
same,Potency,[9],13.2 µM (active)
same,Potency,[15],inactive
same,Potency,[16],inactive
CNc1nc(Nc2ccc(C(=O)N3CCOCC3)cc2OC)ncc1Cl,"parasite growth, % of DMSO control",[2]; [17],69.3%
same,"parasite growth remaining, % of DMSO control (lower = more inhibition)",[3]; [17],90.3%
same,"parasite growth, % of control (lower = inhibition)",[12],56.9%
same,"growth, % of control",[4]; [17],54.9%
same,"cell viability, % of control (lower = more cytotoxic)",[5],103%
same,viability (% of control),[6],93.7%
same,Potency,[7],inactive
same,Potency,[8],inactive
same,Potency,[9],inactive
same,Potency,[13],inactive
same,Potency,[14],inactive
CNC(=O)c1ccc2c(C(=Nc3cccc(CN(C)C)c3)c3ccccc3)c(O)[nH]c2c1,"parasite growth, % of DMSO control",[2]; [17],19.9%
same,"parasite growth remaining, % of DMSO control (lower = more inhibition)",[3]; [17],18.6%
same,"parasite growth, % of control (lower = inhibition)",[12],15.2%
same,"growth, % of control",[4]; [17],19%
same,"cell viability, % of control (lower = more cytotoxic)",[5],4.19%
same,viability (% of control),[6],19.6%
same,Potency,[7],inactive
same,Potency,[8],inactive
same,Potency,[9],16.6 µM (active)
same,Potency,[10],inactive
same,Potency,[14],inactive
